In test [1] the target is Guanine nucleotide-binding protein G(i) subunit alpha-1 (Homo sapiens) (UniProt P63096). In words: qHTS Assay for Inhibitors of RGS12 GoLoco Motif Activity (Green Fluorophore) (AID 879). Also: potency is read from the fitted curve at half-maximal effect. The method in brief:
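A drop in FITC polarization marked displacement of the FITC-tagged RGS12 GoLoco peptide (10 nM) from Gαi1 (50 nM). Compounds were incubated 10 min at room temperature in Tris pH 7.5 buffer containing 150 mM NaCl, 0.1 mM GDP and 0.05% NP40; unlabeled peptide titration served as control.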
On the technique in general: In qHTS, concentration-response curves come from the screen itself.

Test [2] deals with Pyruvate kinase (Leishmania mexicana) (UniProt Q27686). Kind of test: qHTS Validation Assay for Inhibitors of Leishmania Mexicana Pyruvate Kinase (AID 945).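 Also: 0% = DMSO only neutral control wells.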 The method in brief: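 The enzyme is a highly purified E451W mutant of LmPYK used at 0.2 nM. It converts 0.5 mM PEP and 0.1 mM ADP over 1 h at room temperature; product ATP is quantified by luciferase luminescence relative to DMSO controls.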
Chain of Pyruvate kinase (Leishmania mexicana) (Q27686 2-499 E452W): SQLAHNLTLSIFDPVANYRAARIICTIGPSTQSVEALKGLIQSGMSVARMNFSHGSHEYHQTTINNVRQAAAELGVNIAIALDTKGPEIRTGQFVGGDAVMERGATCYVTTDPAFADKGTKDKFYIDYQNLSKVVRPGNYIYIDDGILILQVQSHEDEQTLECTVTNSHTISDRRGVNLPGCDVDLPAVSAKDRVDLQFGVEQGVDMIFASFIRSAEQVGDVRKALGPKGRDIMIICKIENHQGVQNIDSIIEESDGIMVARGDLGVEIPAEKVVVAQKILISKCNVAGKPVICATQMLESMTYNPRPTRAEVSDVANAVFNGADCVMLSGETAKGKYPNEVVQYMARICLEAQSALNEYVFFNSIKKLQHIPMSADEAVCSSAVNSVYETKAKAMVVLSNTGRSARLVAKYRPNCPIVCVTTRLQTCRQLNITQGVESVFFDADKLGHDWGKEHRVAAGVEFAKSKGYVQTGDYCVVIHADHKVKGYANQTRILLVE

For test [3], the target named is Pyruvate kinase PKM (Homo sapiens) (UniProt P14618). In words: qHTS Assay for Activators of Human Muscle Pyruvate Kinase (AID 954; active = well fitted curve in the direction sought with a large enough effect, not every such curve was filed as active; inconclusive = small, poorly fitted or top-dose-only effect, or effect the other way, or another doubt; inactive = no such curve, though single readings can be large or run the other way;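 also: 0% = uninhibited enzyme and -100% = no enzyme or full thiadiazolimine inhibition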). The method in brief:
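A coupled luminescent readout tracked ATP made from ADP by purified PKM2. Final conditions included 0.1 nM enzyme, PEP and ADP at 0.5 and 0.1 mM, pH 7.2 imidazole buffer with BSA, and a one-hour room-temperature reaction.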

The target of test [4] is Alpha-galactosidase (Coffea arabica) (UniProt Q42656). Kind of test: Counterscreen for Glucocerebrosidase Inhibitors: qHTS Assay for Coffee Bean alpha-Galactosidase at pH 4.5 (AID 957).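 Also: plate controls were enzyme alone for no effect and no enzyme for full effect.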 The method in brief: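 Quantitative HTS of compounds (0.7 nM to 77 uM) against coffee bean alpha-galactosidase at pH 4.5, measuring 4-methylumbelliferone fluorescence released from 80 uM substrate.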
Chain of Alpha-galactosidase (Coffea arabica) (Q42656 whole entry, looked up): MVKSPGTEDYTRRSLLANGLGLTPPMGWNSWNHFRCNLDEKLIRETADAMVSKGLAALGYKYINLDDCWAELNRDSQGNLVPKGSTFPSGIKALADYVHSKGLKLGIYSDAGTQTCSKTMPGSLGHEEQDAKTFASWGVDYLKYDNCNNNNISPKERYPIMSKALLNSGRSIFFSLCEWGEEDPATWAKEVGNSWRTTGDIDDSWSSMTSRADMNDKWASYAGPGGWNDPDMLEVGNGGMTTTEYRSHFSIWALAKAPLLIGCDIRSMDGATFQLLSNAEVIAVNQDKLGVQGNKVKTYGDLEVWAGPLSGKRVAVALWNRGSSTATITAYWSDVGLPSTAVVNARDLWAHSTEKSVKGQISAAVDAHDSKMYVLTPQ
(In general: Counterscreens check selectivity or assay interference.)

Test [5] concerns the target alpha-glucosidase (Oryza sativa, rice) (UniProt Q653V4). In words: Counterscreen for Glucocerebrosidase Inhibitors: qHTS Assay for Rice alpha-Glucosidase at pH 5.0 (AID 997).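 Also: 0% = full activity with enzyme and -100% = basal without enzyme.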 The method in brief: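 Endpoint fluorogenic assay at pH 5.0: compounds (0.7 nM to 77 uM) titrated against 4 nM rice enzyme and 400 uM 4-MU-alpha-glucoside for 20 min at room temperature; NaOH/glycine stop, read ex 365/em 440 nm, Hill-fitted AC50.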

Test [6] addresses Alpha-galactosidase (Coffea arabica) (UniProt Q42656). Kind of test: Counterscreen for Glucocerebrosidase Inhibitors: qHTS Assay for Coffee Bean alpha-Galactosidase at pH 5.9 (AID 998).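 Also: plate controls were uninhibited enzyme for no effect and no-enzyme basal signal for full effect.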 The method in brief:
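In 50 mM citric acid pH 5.9 with 0.005% Tween-20, coffee bean enzyme hydrolyses 80 uM 4-MU alpha-D-galactopyranoside over 20 min at RT. Activity is normalized to controls; AC50 comes from Hill-modelled concentration-response data.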

A short description of test [7]: Cellular Toxicity (caspase-3) Jurkat (AID 655).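 Also: cells exposed to compound for 16 h at 37 °C before reading.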 The note with it: Jurkat caspase-3 activation, luminescence; caspase-3 activation: at 92.2 µM (top of the series), DMSO = 0%, tamoxifen = 100%. The method in brief: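 Jurkat cells (5000/well) in complete medium were treated with compounds for 16 hr at 37 °C, then Caspase-Glo 3/7 luminescence was read after 20 min at room temperature. Data normalized to DMSO (basal) and 100 uM tamoxifen (100%); AC50 from Hill fit.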

Test [8] can be described thus: Cell Viability - LYMP2-026 (AID 989).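 Also: potency is read from the fitted curve at half-maximal effect; cells exposed to compound for 24 h at 37 °C; nearly all actives have a fitted effect of over 50% in size.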 The method in brief: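 Acute toxicity screen in complete culture medium, with 24 hr compound exposure at 37 C. Viability read as cellular ATP via luciferase reaction, with tetraoctylammonium bromide (6.4pM to 92 uM) as positive control.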
Test [9] addresses Glucocorticoid receptor (Homo sapiens) (UniProt P04150). Kind of test: qHTS assay for small molecule agonists of glucocorticoid receptor signaling (AID 588532; active = well fitted curve in the direction sought with a large enough effect in the signal ratio, with a control signal flat; inconclusive = small, poorly fitted or top-dose-only effect, or a change in a side signal; inactive = no such curve, though single readings can be large or run the other way; the % refers to the signal ratio;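 also: 100% = dexamethasone at 0.1 µM and 0% = DMSO only wells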). The conditions noted are these: HeLa MMTV-bla, beta-lactamase ratio, agonist, 18 h; activation: stronger effect = higher value, percent of dexamethasone control, DMSO zero. The method in brief:
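MMTV-bla HeLa, beta-lactamase reporter; medium with 1% charcoal/dextran-stripped FBS; cpds up to 92 uM, 18 h, 37 C; CCF4 readout 460/530 nm; Hill fit → EC50, efficacy vs 0.1 uM dexamethasone = 100%.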

In test [10] the target is Peroxisome proliferator-activated receptor delta (Homo sapiens) (UniProt Q03181). In words: qHTS assay for small molecule agonists of peroxisome proliferator-activated receptor delta signaling (AID 588534; calls by dose curve;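 also: 0% = DMSO basal wells and 100% = positive control agonist at 10 µM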). The method in brief: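 EC50 and efficacy values derive from Hill fits of a concentration series in a beta-lactamase reporter cell assay. Exposure is 18 hrs at 37 C, with CCF4 fluorescence as the readout.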
Chain of Peroxisome proliferator-activated receptor delta (Homo sapiens) (Q03181 whole entry, looked up): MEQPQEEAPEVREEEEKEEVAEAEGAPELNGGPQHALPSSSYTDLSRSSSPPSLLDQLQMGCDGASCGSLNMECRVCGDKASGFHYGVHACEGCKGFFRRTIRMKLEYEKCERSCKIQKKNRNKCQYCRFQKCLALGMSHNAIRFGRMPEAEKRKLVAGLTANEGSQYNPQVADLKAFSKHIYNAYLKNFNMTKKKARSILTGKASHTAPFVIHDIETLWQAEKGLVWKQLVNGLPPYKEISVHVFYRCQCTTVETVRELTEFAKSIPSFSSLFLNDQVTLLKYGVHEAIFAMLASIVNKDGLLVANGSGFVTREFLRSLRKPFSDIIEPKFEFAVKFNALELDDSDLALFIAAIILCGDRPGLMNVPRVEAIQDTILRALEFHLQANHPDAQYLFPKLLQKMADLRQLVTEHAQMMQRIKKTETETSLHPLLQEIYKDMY

Test [11] has as its target Vitamin D3 receptor (Homo sapiens) (UniProt P11473). In words: qHTS assay for small molecule antagonists of vitamin D receptor signaling (AID 588541; calls by dose curve; also: potency is read from the fitted curve at half-maximal effect). The method in brief: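 VDR-UAS-bla HEK293T cells (2000/well, 2% charcoal-stripped FBS) were treated with titrated compounds plus 1-alpha,25-dihydroxyvitamin D3 (50 nM or 3 nM final) for 16 h at 37 C. CCF4 beta-lactamase fluorescence was read; Hill fits gave IC50.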

Test [12] shares this target. In words: qHTS assay for small molecule agonists of vitamin D receptor signaling (AID 588543; calls by dose curve;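 also: 0% = DMSO basal and 100% = reference agonist control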). The method in brief:
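GeneBLAzer VDR-UAS-bla HEK293T cells in 2% charcoal-stripped FBS medium were dosed with compound titrations for 16 h at 37 °C; CCF4 β-lactamase readout (405 nm ex, 460/530 nm em). EC50 and efficacy from Hill fits, normalized to 50 nM calcitriol (100%) and DMSO (0%).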

Test [13] concerns the target Thyroid hormone receptor beta (Homo sapiens) (UniProt P10828). Kind of test: qHTS assay for small molecule agonists of thyroid hormone receptor beta signaling (AID 588545; calls by dose curve;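 also: 0% = DMSO only and 100% = 10 nM T3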). The method in brief: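 Efficacy and EC50 values derive from Hill fits of qHTS titration data, normalized to 10 nM T3 and DMSO-only wells. HEK 293 reporter cells were stimulated for 18 hrs at 37 C, with beta-lactamase activity measured by CCF4 fluorescence.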

The nature of test [14]: qHTS assay for small molecule antagonists of retinoid X receptor alpha signaling (AID 588546).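 Also: cells stimulated with 9-cis-retinoic acid as agonist; % is scaled to controls: 0 for no effect and ±100 for the full control effect.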 The conditions noted are these: HEK293T RXRa-UAS-bla, beta-lactamase ratio, antagonist mode; measured here: W530 green channel, cytotoxicity proxy. The method in brief: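 Beta-lactamase reporter inhibition, read as CCF4 fluorescence ratio (ex 405, em 460/530 nm) after 2 h at RT. HEK293T UAS-bla cells, 2500/well, were stimulated with 9-cis-RA at 500 or 100 nM final alongside test compound for 18 h at 37 C.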

Test [15] concerns the target Thyroid hormone receptor beta (Homo sapiens) (UniProt P10828). Kind of test: qHTS assay for small molecule antagonists of thyroid hormone receptor beta signaling (AID 588547; active = well fitted inhibition curve with a large enough effect in the signal ratio, with a control signal flat, not every such curve was filed as active; inconclusive = small, poorly fitted or top-dose-only effect, or effect the other way, or a change in a side signal; the % refers to the signal ratio;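 also: cells stimulated with 0.4 nM T3 agonist during compound exposure; % is scaled to controls: 0 for no effect and ±100 for the full control effect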). The note with it: TR-UAS-bla HEK293, beta-lactamase ratio, antagonist mode, 18 h. The method in brief:
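TR-UAS-bla GripTite HEK293 cells in 2% charcoal/dextran FBS medium were preincubated 4 h at 37 C, given compound (0.59 nM to 92 uM) plus 0.4 nM T3 (final) for 18 h, then CCF4 for 2 h at RT; Hill fit gave IC50.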

The nature of test [16]: qHTS assay for small molecule agonists of the antioxidant response element (ARE) signaling pathway (AID 651741; active = well fitted activation curve with a large enough effect in the signal ratio; inconclusive = small, poorly fitted or top-dose-only effect, or effect the other way, or a change in a side signal; the % refers to the signal ratio; also: potency is read from the fitted curve at half-maximal effect). The method in brief:
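Beta-lactamase reporter expression driven by the antioxidant response element in HepG2 cells was detected by fluorescence with LiveBLAzer B/G FRET substrate (2 h, room temperature) following 16 h compound treatment at 37 C.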

A short description of test [17]: qHTS assay for small molecule activators of the p53 signaling pathway (AID 651743; active = well fitted activation curve with a large enough effect in the signal ratio, not every such curve was filed as active; inconclusive = small, poorly fitted or top-dose-only effect, or a change in a side signal; the % refers to the signal ratio; also: potency is read from the fitted curve at half-maximal effect; as to activation: % of control where 0% means no effect). The conditions noted are these: HCT-116 p53RE-bla, beta-lactamase FRET ratio, 16 h; activation: stronger effect = higher value. The method in brief:
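Here HCT-116 cells with an integrated p53-responsive beta-lactamase gene were incubated with compounds (16 hours, 37 C) after a 5-hour plating period; beta-lactamase activity was detected as fluorescence intensity via B/G FRET substrate.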

Test [18] can be described thus: qHTS assay for small molecule disruptors of the mitochondrial membrane potential - 1 hr assay (AID 651754; calls by dose curve; also: % is scaled to controls: 0 for no effect and ±100 for the full control effect; nearly all actives have a fitted effect of over 35% in size). The method in brief:
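In this qHTS format, a 1 hr compound treatment of HepG2 cells precedes Mito-MPS staining, and membrane potential is judged from aggregate (red) against monomer (green) fluorescence intensity.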

The target of test [19] is Estrogen receptor (Homo sapiens) (UniProt P03372). Kind of test: qHTS assay for small molecule antagonists of estrogen receptor alpha signaling (AID 588513; active = well fitted curve in the direction sought with a large enough effect in the signal ratio, with a control signal flat, not every such curve was filed as active; inconclusive = small, poorly fitted or top-dose-only effect, or effect the other way, or a change in a side signal; inactive = no such curve, though single readings can be large or run the other way; the % refers to the signal ratio; also: potency is read from the fitted curve at half-maximal effect). The method in brief:
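ER-alpha-UAS-bla GripTite HEK 293 cells in medium with 2% charcoal/dextran-treated FBS were preincubated 4 h at 37 C, dosed with compound (1:2 titration), stimulated with 0.5nM 17-beta-estradiol for 18 h, then read by CCF4 beta-lactamase fluorescence.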

The target in test [20] is Bile acid receptor (Homo sapiens) (UniProt Q96RI1). Kind of test: qHTS assay for small molecule agonists of farnesoid X receptor signaling (AID 588527; calls by dose curve;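 also: 0% = vehicle basal and 100% = reference agonist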). The conditions noted are these: HEK293T FXR-UAS-bla, beta-lactamase ratio, 16 h; activation: stronger effect = higher value. The method in brief:
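FXR-UAS-bla HEK293T, 10% dialyzed FBS; cpds up to 92 uM titration, 16 h 37 C; CCF4 dye 2 h RT; fluorescence. Normalized to chenodeoxycholic acid 100 uM (100%) and DMSO (0%); Hill fit gives EC50, efficacy.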

“And” between values parts separate entries of the source, which are not always exact repeats. Equal entries are not always repeated. Some compounds were tested as several samples or in several runs, with calls that do not always agree. The source made the active and inactive calls. Unless noted, calls follow the shape of the dose curve; as a rule, active = well fitted curve in the direction sought with a large enough effect; inconclusive = small, poorly fitted or top-dose-only effect, or another doubt; inactive = no such curve, though single readings can be large; an effect the other way counts as inactive or inconclusive.

Chain of Guanine nucleotide-binding protein G(i) subunit alpha-1 (Homo sapiens) (P63096 whole entry, looked up): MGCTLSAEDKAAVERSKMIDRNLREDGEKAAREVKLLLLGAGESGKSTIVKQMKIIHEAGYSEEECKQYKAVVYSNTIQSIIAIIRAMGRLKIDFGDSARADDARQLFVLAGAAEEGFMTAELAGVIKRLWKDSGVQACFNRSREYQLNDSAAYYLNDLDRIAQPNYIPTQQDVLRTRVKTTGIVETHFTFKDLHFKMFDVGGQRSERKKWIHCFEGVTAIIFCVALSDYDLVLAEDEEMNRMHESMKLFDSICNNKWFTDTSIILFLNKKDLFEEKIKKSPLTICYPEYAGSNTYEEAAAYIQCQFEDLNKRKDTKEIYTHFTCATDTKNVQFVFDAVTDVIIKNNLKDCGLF
Chain of Glucocorticoid receptor (Homo sapiens) (P04150 whole entry, looked up): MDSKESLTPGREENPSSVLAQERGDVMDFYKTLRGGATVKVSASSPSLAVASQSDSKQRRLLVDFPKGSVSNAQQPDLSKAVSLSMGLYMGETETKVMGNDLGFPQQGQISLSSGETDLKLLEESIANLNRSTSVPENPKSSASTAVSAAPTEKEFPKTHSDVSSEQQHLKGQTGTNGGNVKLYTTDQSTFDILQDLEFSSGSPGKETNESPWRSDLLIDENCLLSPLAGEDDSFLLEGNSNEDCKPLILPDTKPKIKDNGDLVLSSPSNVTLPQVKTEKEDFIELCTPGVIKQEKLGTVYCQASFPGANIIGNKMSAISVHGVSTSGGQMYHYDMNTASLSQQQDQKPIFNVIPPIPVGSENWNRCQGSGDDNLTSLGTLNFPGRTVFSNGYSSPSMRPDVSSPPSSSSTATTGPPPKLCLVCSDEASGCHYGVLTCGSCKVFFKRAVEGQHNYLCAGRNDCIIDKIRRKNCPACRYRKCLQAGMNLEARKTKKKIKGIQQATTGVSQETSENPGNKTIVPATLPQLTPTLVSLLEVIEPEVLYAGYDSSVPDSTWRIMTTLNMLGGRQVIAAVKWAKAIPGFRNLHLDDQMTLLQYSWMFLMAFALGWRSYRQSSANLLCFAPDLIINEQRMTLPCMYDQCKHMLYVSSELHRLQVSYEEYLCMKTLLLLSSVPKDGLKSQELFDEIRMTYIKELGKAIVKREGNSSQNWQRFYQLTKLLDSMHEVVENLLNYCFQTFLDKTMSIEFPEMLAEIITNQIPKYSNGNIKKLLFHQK
Chain of Vitamin D3 receptor (Homo sapiens) (P11473 whole entry, looked up): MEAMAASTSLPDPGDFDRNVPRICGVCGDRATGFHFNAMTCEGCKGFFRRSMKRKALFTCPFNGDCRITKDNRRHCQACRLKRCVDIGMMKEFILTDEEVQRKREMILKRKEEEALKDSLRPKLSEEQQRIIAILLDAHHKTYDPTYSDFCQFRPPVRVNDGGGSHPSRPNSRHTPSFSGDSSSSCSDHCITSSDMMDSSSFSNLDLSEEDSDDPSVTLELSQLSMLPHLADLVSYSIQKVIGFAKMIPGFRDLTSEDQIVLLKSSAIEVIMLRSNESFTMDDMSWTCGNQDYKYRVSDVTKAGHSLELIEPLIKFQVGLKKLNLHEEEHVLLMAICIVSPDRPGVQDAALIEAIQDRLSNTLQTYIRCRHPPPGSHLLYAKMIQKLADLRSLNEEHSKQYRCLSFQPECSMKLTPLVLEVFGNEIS
Chain of Thyroid hormone receptor beta (Homo sapiens) (P10828 whole entry, looked up): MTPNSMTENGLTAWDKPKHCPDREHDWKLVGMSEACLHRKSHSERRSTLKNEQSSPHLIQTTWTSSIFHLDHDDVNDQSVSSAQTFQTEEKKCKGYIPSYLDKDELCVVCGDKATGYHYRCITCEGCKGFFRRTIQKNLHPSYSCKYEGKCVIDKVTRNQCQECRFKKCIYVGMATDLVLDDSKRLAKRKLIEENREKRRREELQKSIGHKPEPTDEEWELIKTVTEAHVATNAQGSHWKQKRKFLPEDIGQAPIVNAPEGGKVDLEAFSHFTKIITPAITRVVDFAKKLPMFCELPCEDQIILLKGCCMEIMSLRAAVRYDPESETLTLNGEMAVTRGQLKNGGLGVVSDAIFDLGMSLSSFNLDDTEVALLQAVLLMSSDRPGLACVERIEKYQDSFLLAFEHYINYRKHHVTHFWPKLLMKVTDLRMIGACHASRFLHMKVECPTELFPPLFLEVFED
Chain of Pyruvate kinase PKM (Homo sapiens) (P14618 whole entry, looked up): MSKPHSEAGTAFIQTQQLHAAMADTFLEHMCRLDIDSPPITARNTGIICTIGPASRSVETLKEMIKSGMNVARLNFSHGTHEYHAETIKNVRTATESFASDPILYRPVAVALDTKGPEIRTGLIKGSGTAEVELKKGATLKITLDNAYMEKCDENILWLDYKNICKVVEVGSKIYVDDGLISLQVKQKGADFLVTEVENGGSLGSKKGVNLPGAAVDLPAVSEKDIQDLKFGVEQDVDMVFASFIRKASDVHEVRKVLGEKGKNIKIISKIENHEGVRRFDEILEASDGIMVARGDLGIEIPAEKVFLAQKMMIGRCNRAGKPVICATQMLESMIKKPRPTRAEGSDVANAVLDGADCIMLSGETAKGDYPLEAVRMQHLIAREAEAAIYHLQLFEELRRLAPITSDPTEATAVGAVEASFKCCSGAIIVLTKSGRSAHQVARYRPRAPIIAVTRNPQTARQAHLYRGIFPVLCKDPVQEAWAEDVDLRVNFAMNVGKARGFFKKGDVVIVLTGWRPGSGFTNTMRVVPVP
Chain of Bile acid receptor (Homo sapiens) (Q96RI1 whole entry, looked up): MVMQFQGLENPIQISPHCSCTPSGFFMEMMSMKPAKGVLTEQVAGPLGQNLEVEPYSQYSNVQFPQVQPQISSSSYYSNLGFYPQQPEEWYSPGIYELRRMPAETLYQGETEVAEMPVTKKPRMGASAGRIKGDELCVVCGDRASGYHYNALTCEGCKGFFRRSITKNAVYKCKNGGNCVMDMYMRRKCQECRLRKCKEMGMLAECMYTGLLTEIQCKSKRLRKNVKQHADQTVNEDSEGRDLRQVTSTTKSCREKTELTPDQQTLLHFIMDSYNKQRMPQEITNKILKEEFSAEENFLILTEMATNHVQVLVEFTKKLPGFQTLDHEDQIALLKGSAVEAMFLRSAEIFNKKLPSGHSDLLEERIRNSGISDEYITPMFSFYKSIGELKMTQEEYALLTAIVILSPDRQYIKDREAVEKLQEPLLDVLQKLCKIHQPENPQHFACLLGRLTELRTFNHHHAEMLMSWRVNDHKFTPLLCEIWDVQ
Chain of Estrogen receptor (Homo sapiens) (P03372 whole entry, looked up): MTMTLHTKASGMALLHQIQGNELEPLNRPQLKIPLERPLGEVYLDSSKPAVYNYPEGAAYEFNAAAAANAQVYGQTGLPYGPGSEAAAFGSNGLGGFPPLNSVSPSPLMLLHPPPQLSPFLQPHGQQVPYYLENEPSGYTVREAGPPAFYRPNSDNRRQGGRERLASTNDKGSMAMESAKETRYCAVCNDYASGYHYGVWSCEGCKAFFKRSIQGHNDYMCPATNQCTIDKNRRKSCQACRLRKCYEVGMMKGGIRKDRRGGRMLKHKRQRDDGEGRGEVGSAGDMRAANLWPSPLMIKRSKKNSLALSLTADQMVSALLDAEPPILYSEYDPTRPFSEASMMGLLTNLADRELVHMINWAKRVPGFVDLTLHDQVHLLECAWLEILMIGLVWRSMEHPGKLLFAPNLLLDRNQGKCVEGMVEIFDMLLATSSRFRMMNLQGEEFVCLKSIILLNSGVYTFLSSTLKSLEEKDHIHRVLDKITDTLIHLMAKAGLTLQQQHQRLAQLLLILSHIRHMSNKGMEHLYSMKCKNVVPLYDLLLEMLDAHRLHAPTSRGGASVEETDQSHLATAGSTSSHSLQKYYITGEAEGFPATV

For the molecule `CCCCCCCCCCCCCC(=O)O[C@H]1[C@@H](C)[C@@]2(O)[C@@H](C=C(CO)C[C@]3(O)C(=O)C(C)=C[C@@H]23)C2C(C)(C)[C@]21OC(C)=O` (some centres not stated), the Potency result in [1] and in test [2] was “inactive” throughout. Also, the molecule was classed as inactive in [3], in [4], in test [5] and in [6].

Turning to `CN1[C@@H]2CC[C@H]1CC(O[C@@H](c1ccccc1)c1ccccc1N)C2` (some centres not stated), the Potency result in [1] and in test [2] was “inactive” throughout. The molecule was called inactive in [3], in [4], in [5] and in test [6].

For the molecule `C=CCN1C[C@@H](C)N([C@H](c2ccc(C(=O)N(CC)CC)cc2)c2cccc(OC)c2)C[C@H]1C`, the Potency result in test [1] and in test [2] was “inactive” throughout. Moreover, the molecule was classed as inactive in test [3], in [5] and in test [6].

Turning to `CC(C)(C)NC[C@H](O)c1ccccc1Cl`, the Potency entry in test [1] and in test [2] was “inactive” in each case. Besides, the call in test [3], in test [4], in [5] and in [6] was inactive.

In the case of `Ic1ccccc1CN[C@@H]1C2CCN(CC2)[C@H]1C(c1ccccc1)c1ccccc1`, the Potency entry in test [1] and in test [2] was “inactive” each time. For the same molecule, the result in test [3], in [4], in [5] and in test [6] was inactive.

Regarding `CCCC[N+]1(C)[C@@H]2CC(OC(=O)[C@@H](CO)c3ccccc3)C[C@H]1[C@H]1O[C@H]12` (some centres not stated), the Potency entry in test [1] and in [2] was “inactive” each time. Moreover, the call in [3], in test [4], in test [5] and in [6] was inactive.

Consider `NC(N)=Nc1ccc2[nH]c3c(c2c1)C[C@]1(O)[C@@H]2Cc4ccc(O)c5c4[C@]1(CCN2CC1CC1)[C@H]3O5`, for which the Potency in test [1] was 25.1 µM (active). In addition, the result in test [3], in test [4], in test [5] and in test [6] was inactive.

Turning to `C=C(C)[C@H]1Cc2c(ccc3c2O[C@H]2COc4cc(OC)c(OC)cc4[C@@H]2C3=O)O1`, the Potency result in [1] is “inactive”. Besides, the result in test [3], in test [4], in [5] and in [6] was inactive.

`O=C(CCl)c1ccccc1`: the caspase-3 activation in test [7] was -8.71% (inactive). For the same molecule, the Potency is 12.6 µM (active) in [8]; 35.5 µM (active) and inactive in [11]; 61.1 µM (active) in test [16]. The activation in [9] was 5.85% (inactive) and 11.4% (inactive); in test [17], 2.08% (inactive). Moreover, the outcome in test [10] and in [12] was inactive. Also, the Potency result in test [13] and in test [18] was “inactive” in each case. The max response in test [14] is -13.4%. In test [15], the activity change % (negative = inhibition) was -10.9% (inactive).

As for `CCCCCCCCn1sccc1=O`, the Potency in test [8] was 3.98 µM (active); in [19] it was 14.1 µM [inconclusive] (active); in test [11] it was 22.4 µM (active); in test [16] it was 66.8 µM (active) and 54.5 µM (active). Besides, the activation in test [20] was 6.4% (inactive); in [17] it was -5.11% (inactive). Further, the molecule was classed as inactive in test [10] and in test [12]. In addition, the Potency entry in [13] is “inactive”.

For `N#CSCSC#N`, the caspase-3 activation in test [7] is -5.48% (active). In addition, the values for the Potency in test [8] and in test [17] were 7.94 µM (active) and 25.1 µM (active), respectively. Further, the values for the activation in test [20] and in [9] were 17.3% (inactive) and 0.19% (inactive), respectively. The Potency result in test [18] was “inactive”.

These data come from PubChem BioAssay (NCATS).
